These results are taken from PubChem BioAssay AID2234 (The Scripps Research Institute Molecular Screening Center, 2010).

For orientation: inhibition means the drop in the measured response relative to a control, in per cent.

About 480 (0.15%) of roughly 320,000 compounds were called active. This is one part of a sample in which actives are shown more often than they occur. Rule as the data show it: active = inhibition above about 33%; inactive = the rest.

For the assay, the target named is Lytic switch protein BZLF1 (Epstein-Barr virus (strain B95-8)) (UniProt P03206). In words: Zta-DNA interaction blockers, Epstein-Barr virus – biochemical, fluorescence polarization, single concentration, counter-screen for EBNA-1 inhibitor project, primary screen (AID 2234). The settings on record: ZTA-DNA binding, at 11 µM, active compounds read high.
Sequence of Lytic switch protein BZLF1 (Epstein-Barr virus (strain B95-8)) (P03206 whole entry, looked up): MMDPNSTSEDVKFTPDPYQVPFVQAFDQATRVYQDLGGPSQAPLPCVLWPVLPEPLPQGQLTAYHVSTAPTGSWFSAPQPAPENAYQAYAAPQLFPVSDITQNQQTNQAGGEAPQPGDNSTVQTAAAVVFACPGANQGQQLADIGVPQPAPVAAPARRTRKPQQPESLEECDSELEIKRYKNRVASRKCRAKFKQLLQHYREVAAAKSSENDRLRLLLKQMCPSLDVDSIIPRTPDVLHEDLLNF
Take `COC(=O)c1ccc(NC(=O)CSc2nnc(Cc3cccn3C)n2-c2ccc(F)cc2)cc1`: the inhibition was 11.4% (inactive).
As for `CCN1C(=NCC(C)C)N[C@@H](CCc2ccccc2)[C@H](C(=O)NCC(C)C)[C@H]1C`, the figure is -17.1% (inactive); as for `CC12c3ccccc3C(c3ccccc31)C1C(=O)N(Cc3cccnc3)C(=O)C12` (centres undefined), 5.39% (inactive); as for `CCCCC1N2CC3([N+](=O)[O-])CN1CC([N+](=O)[O-])(C2)C3(C)C` (centres undefined), 7.41% (inactive).
With `CCCC(C)C(=O)Nc1ccc(NC(C)=O)cc1` (centres undefined) the figure was -5.74% (inactive).
With `CCCCS(=O)c1snnc1C` (centres undefined), the inhibition is -5.28% (inactive).
For the molecule `O=C(NCc1ccccc1CN1CCCC1)c1cccc(S(=O)(=O)Nc2ccc(F)cc2)c1`, the inhibition is 3.93% (inactive).
For `Cc1cc(C(=O)OC(C)C(=O)NC2CCCCC2C)c(C)o1` (centres undefined), the inhibition was -3.44% (inactive).
Consider `CC1(C)O[C@@H]2CC3C4C[C@H](F)C5=CC(=O)C=CC5(C)C4C(O)CC3(C)[C@]2(C(=O)CO)O1` (some centres undefined), for which the inhibition is 3.09% (inactive).
As for `CCCCNC(=O)C1(O)c2ccccc2NC(=O)N1c1ccc(Cl)cc1` (centres undefined), the figure is 2.71% (inactive); as for `Cc1ccc(Cc2nnc(SCC(=O)Nc3ccccc3C)[nH]c2=O)cc1`, 0.83% (inactive); as for `COc1ccc(-c2nonc2NC(=O)c2oc3ccc(F)cc3c2C)cc1OC`, -1.66% (inactive).
With `CC(=O)c1sc(NC(=O)CCN2C(=O)C3CC=CCC3C2=O)nc1-c1ccccc1` (centres undefined) the figure was 0.93% (inactive).
`COC(=O)c1ccccc1NC(=O)C1CCN(C(=O)N2CCOc3ccccc32)CC1`: the inhibition was -14.3% (inactive).
Consider `CCOc1cc(-c2noc(CCCC(=O)NC3CCCCC3)n2)ccc1OC`, for which the inhibition is -2.96% (inactive).
As for `O=C(NCCCN1CCOCC1)c1ccc2c(c1)N(Cc1cccc(F)c1)C(=O)c1ccccc1S2`, the figure is -13.9% (inactive).
As for `O=C(Cn1cc(C(=O)C2CC2)c2ccccc21)Nc1ccccc1Cl`, the figure is 14.6% (inactive); as for `CCN1CCN(CCNC(=O)c2ccc(/C=C3/Sc4ccccc4N(Cc4cccc(C)c4)C3=O)cc2)CC1`, 56.8% (active); as for `CCc1c(C)nc(N)n2c(SCC(=O)NC3CCCCC3)nnc12`, -21.8% (inactive).
As for `COc1ccc(N2CCN(C(=O)CN3C(=O)COc4ccccc43)CC2)cc1`, the figure is 49.2% (active).
`CC12CCC(=O)N1C(C(=O)NCCN1C(=O)S/C(=C\c3ccccc3F)C1=O)CS2` (centres undefined): the inhibition was -4.27% (inactive).
With `Cc1nc(-c2ccc(Cl)cc2)sc1C1(C)CC(c2ccccc2F)=NO1` (centres undefined) the figure was 0.91% (inactive); with `Cc1ccc(C(=O)O)cc1-c1ccc(/C=C2\SC(=O)N(CC(=O)Nc3ccc4c(c3)OCO4)C2=O)o1`, 9.2% (inactive); with `CCc1c(C)nc2c(-c3ccccc3)c(C)nn2c1Nc1ccc(NC(C)=O)cc1`, -11.9% (inactive).
As to `CN1C(=O)/C(=C/c2ccc(C(=O)NC3CCCC3)cc2)Oc2ccccc21`, the inhibition is -2.56% (inactive).
`CCC(C)(C)n1nnnc1C(c1cccs1)N1CCN(c2nc3ccccc3s2)CC1` (centres undefined): the inhibition is 4.48% (inactive).
As to `O=C(OCC1OC(Oc2ccc(O)cc2)C(O)C(O)C1O)c1ccccc1` (centres undefined), the inhibition is -3.45% (inactive).
With `Cc1ccc(N2CCN(S(=O)(=O)N(C)C)CC2)cc1Cl` the figure was 10.4% (inactive); with `COc1ccc(C)cc1NC(=O)CN1c2cccc3cccc(c23)S1(=O)=O`, -1.52% (inactive); with `Cc1ccc(C2CC(c3cccc(NS(C)(=O)=O)c3)=NN2S(C)(=O)=O)cc1` (centres undefined), 0.89% (inactive).
For the molecule `COc1ccc(OC)c(S(=O)(=O)N2CCCC(C(=O)NCCc3ccccc3)C2)c1` (centres undefined), the inhibition is -17.4% (inactive).
With `CN(C)/C=C(\C#N)C(=O)c1cccnc1Oc1cccc(F)c1` the figure was 1.11% (inactive); with `Cc1csc(CN(C)C(=O)CC2C(=O)NCCN2CC(C)(C)C)n1` (centres undefined), 5.13% (inactive).
Consider `CN1CCN(CCCNC(=O)c2ccc(/C=C3\Oc4ccccc4N(Cc4ccc(Cl)cc4)C3=O)cc2)CC1`, for which the inhibition is 45.5% (active).
Consider `O=C(Nc1ccc(F)cc1F)N1CCCN(CCOc2ccccc2)CC1`, for which the inhibition is -6.16% (inactive).
In the case of `COc1ccc(-c2c(C)nn3c(N4CCC(C(=O)N5CCCCC5)CC4)cc(C)nc23)cc1OC`, the inhibition is 6.7% (inactive).
With `O=C(COC(=O)c1cc(=O)[nH]c2ccccc12)NCc1cccc(Cl)c1`, the inhibition is -4.76% (inactive).
With `C#CCOCCOCCOCCNc1nc(N2CCN(C(=O)CCCCCCCCCCNC(=O)Cn3cc(CCCCCN)nn3)CC2)nc(N2CCN(C(=O)CCCCCCCCCCNC(=O)[C@H](CO)n3cc(CCCSC)nn3)CC2)n1`, the inhibition is 24.8% (inactive).
For `COc1ccc(-c2nnc(SC(=O)N3c4ccccc4Sc4ccccc43)o2)cc1`, the inhibition is 6.65% (inactive).
For `COc1cc(C2/C(=C(\O)c3ccc4c(c3)CC(C)O4)C(=O)C(=O)N2c2nnc(C)s2)cc(OC)c1OC` (centres undefined), the inhibition was -16.7% (inactive).
As for `CCc1nc2ccccc2n(CCOCCOCCn2c(=O)c(CC)nc3ccccc32)c1=O`, the figure is -7.86% (inactive).
As for `COc1ccccc1CNC(=O)C1Cc2ccccc2C(=O)O1` (centres undefined), the figure is -9.61% (inactive); as for `CC(C)Oc1ccc(CN2CCC(n3nccc3NC(=O)c3cccnc3)CC2)cc1`, 6.96% (inactive).
For the molecule `CN(Cc1ccco1)S(=O)(=O)c1nnc(NC(=O)c2ccccc2)s1`, the inhibition is 13.9% (inactive).
Turning to `CSc1ccccc1NC(=O)c1ccc2c(c1)CCN2S(C)(=O)=O`, the inhibition is 14.6% (inactive).
As for `Cc1ccccc1CSc1nnc(-c2ccccn2)n1N`, the figure is -11.1% (inactive); as for `CCC(C)C(=O)Nc1ccccc1N1CCN(c2ccc(F)cc2)CC1` (centres undefined), -25.1% (inactive); as for `Cc1oc(-c2ccccc2Cl)[n+]([O-])c1C`, 4.54% (inactive).
With `CC1CCC2(CC1)NC(=O)N(CC(=O)c1cccn1C)C2=O` (centres undefined), the inhibition is -3.24% (inactive).
With `CCOc1ncccc1C(=O)OCC(=O)N1c2ccccc2CC1C` (centres undefined) the figure was 6.32% (inactive); with `CC(C)(C)C(=O)COC(=O)c1cc(S(=O)(=O)N2CCCCC2)ccc1N1CCOCC1`, -4.54% (inactive).
With `CC(NC(=O)c1cccc2ccccc12)c1ccc2c(c1)CCCC2` (centres undefined) the figure was -9.25% (inactive); with `COc1ccc(N(CC(=O)Nc2ccc(F)c(F)c2)S(=O)(=O)c2c(C)[nH]c(=O)[nH]c2=O)cc1`, 3.47% (inactive); with `COCCOC(=O)C1=C(C)NC(=O)NC1c1cc2c(cc1Br)OCO2` (centres undefined), -2.42% (inactive).
Regarding `CCC(=O)Nc1ccc(C(=O)Nc2cc(C)on2)cc1`, the inhibition is -11.8% (inactive).
As for `O=C(c1cccc(-n2cccc2)c1)N1CCN(S(=O)(=O)c2ccc(F)cc2)CC1`, the figure is -25.8% (inactive).
With `CC[N+](C)(CC)CCC[n+]1c(-c2ccccc2)c2cc(N)ccc2c2ccc(N)cc21` the figure was 76.6% (active).
For `CCN(C(=O)COC(=O)c1cc(NS(=O)(=O)c2ccc(Cl)c([N+](=O)[O-])c2)ccc1O)C1CCCCC1`, the inhibition was -8.06% (inactive).
As to `O=C(CNS(=O)(=O)c1ccc(Br)s1)N1CCN(C(=O)c2ccco2)CC1`, the inhibition is 0.26% (inactive).
With `Cc1ccc(Cc2nnc(SCC(=O)Nc3ccc(C)cc3C)[nH]c2=O)cc1`, the inhibition was 2.99% (inactive).
Consider `CCOC(=O)CNc1nc(Cl)nc(Nc2ccccc2)n1`, for which the inhibition was 3.82% (inactive).
With `CN1CCN(Cc2nc3cc(NC(=O)COc4ccc([N+](=O)[O-])cc4)ccc3n2C)CC1` the figure was -16.4% (inactive); with `Cc1sc2nc(CSCC(=O)NC3CCCCC3)[nH]c(=O)c2c1C`, -20.2% (inactive).
As for `C=C(Cl)COC(=O)C1C2C=CC(C2)C1C(=O)O` (centres undefined), the figure is -6.87% (inactive); as for `COC(=O)Nc1ccc(S(=O)(=O)N(C)CC(F)(F)C(F)F)cc1`, 9.51% (inactive).
Take `CC(=O)c1c(C)[nH]c(C(=O)OCC(=O)Nc2c(C)cccc2C)c1C`: the inhibition was 3.88% (inactive).
As to `O=C(O)c1cc(S(=O)(=O)N(Cc2ccccc2)c2ccccc2)ccc1Cl`, the inhibition is -1.08% (inactive).
As for `O=C(CSc1nc(C2CC2)nc2ccccc12)Nc1cccc(O)c1`, the figure is -4.91% (inactive).
As for `COc1ccc(N2CC(NS(=O)(=O)c3ccc4ccccc4c3)CC2=O)cc1` (centres undefined), the figure is -13.8% (inactive).
`CCc1nn(CCCC(=O)Nc2ccc(C)cc2C)c(=O)c2cc3occc3n12`: the inhibition is -0.14% (inactive).
As to `COc1cc(C2C(C(=O)c3cccs3)=C(O)C(=O)N2CCN2CCOCC2)ccc1OCCC(C)C` (centres undefined), the inhibition is -2.28% (inactive).
With `Cc1ccc(S(=O)(=O)NCc2ccc(C(=O)NC3CCC(C)CC3)cc2)cc1` (centres undefined) the figure was 0.09% (inactive).
For the molecule `CCC1CCC/C1=N\NC(=O)c1ccc(Cl)cc1` (centres undefined), the inhibition is 4.98% (inactive).
For the molecule `Cc1cccc(-n2cnc(C(=O)Nc3cccnc3)c2)n1`, the inhibition is -4.78% (inactive).
Take `C=CCn1c(SCC(=O)NC(=O)Cc2ccccc2)nc2ccccc2c1=O`: the inhibition was -2.81% (inactive).
As for `COc1ccc(C(=O)C2CCCN(C(=O)c3cnsn3)C2)c(C)c1` (centres undefined), the figure is -0.75% (inactive); as for `CCOc1cc(C)c(S(=O)(=O)NCc2ccccn2)cc1C`, 12.5% (inactive); as for `COc1ccccc1P(=O)(c1ccccc1)c1ccccc1NC(C)=O` (centres undefined), 6.44% (inactive).
With `Cc1ccc(C2=NN(C(=O)CSc3nc(N)cc(N)n3)C(c3ccco3)C2)cc1` (centres undefined) the figure was 0.17% (inactive); with `CCNc1nc(Oc2ccc(C(=O)OC)cc2)nc(N2CCOCC2)n1`, 26.6% (inactive).
In the case of `CC(=O)c1nc(N2C(=O)C3CC=C(C)CC3C2=O)sc1C` (centres undefined), the inhibition is -6.68% (inactive).
As for `C=CCN(C(=O)Nc1ccc2oc(C)nc2c1)c1ccccc1`, the figure is 14.4% (inactive); as for `Cc1cccn2c(CNCC(C)Oc3cccnc3)c(C(=O)N3CCOCC3)nc12` (centres undefined), 13.7% (inactive); as for `CCc1cccc(NC(=S)N(CCN(C)C)C2CCN(C(C)C)CC2)c1`, -6.22% (inactive).
